The source of these data is PubChem BioAssay AID1986 (Sanford-Burnham Center for Chemical Genomics, 2009).

Among all 290,000 compounds or so, about 890 (0.31%) were called active. No stated cut-off is given here; in the data, active means inhibition mostly above about 52% (no sharp cut-off); inactive means mostly below about 76%. Many of the other results were omitted from the sample, so actives are more common in it than they were.

The assay is described as follows: cell-free HIV fusion peptide-binding blockers – biochemical, uHTS, fluorescence dequenching, primary screen (AID 1986). The following applies: 30 min, stronger effect = higher value.
The mark [1] stands for this setting: measured here: repeat confirmation average inhibition, at 18.6 µM.

In general, inhibition refers to the drop in the measured response relative to a control, in per cent. With `N#CC(C#N)=Cc1ccc(N2CCCC2)cc1`, the inhibition (at 20 µM) was 11.8% (inactive).
Same read-out and setting: the value for `O=C(/C=C/c1c[nH]c2ccccc12)c1c(O)n(CCc2ccccc2)c(=O)[nH]c1=O` was 148% (inactive).
On to `COc1cccc(CNC(=O)CCC(=O)N2C[C@H]3C[C@H](C2)c2cccc(=O)n2C3)c1OC`, for which the inhibition (at 20 µM) was 1.4% (inactive).
Take `CN(C)C(=O)Oc1ccc(Cl)c2cccnc12`: the inhibition (at 20 µM) was 3.9% (inactive).
The same measure, in the same setting: the value for `CCCCn1c(=O)c(C=Nc2cccnc2Cl)c(O)n(CCCCl)c1=O` was 37.8% (inactive).
As to `COc1cc(C(=S)N2CCOCC2)cc(OC)c1OC(=O)Cc1ccccc1`, the inhibition (at 20 µM) is -1.3% (inactive).
Turning to `Cc1ccc(-n2c(O)c(C=Nc3ccc(Br)cn3)c(=O)[nH]c2=O)cc1`, the inhibition (at 20 µM) was 124% (active).
Still for that read-out and setting: the value for `Cc1cc(C)cc(-n2c(O)c(C=Nc3ccc(N4CCOCC4)cc3)c(=O)[nH]c2=S)c1` was 23.1% (inactive).
`O=C(CNC(=O)c1ccc(Br)cc1)Nc1ccc(Br)cc1C(=O)c1ccccc1`: under “at 20 µM”, the inhibition was 1.3% (inactive).
With `O=C(CCc1nnc2ccc(NCc3ccccc3Cl)nn12)N1CCC2(CC1)OCCO2`, the inhibition (at 20 µM) was 1% (inactive).
Consider `Cc1cc(C=C(C#N)C#N)ccc1N1CCCC1`, for which the inhibition (at 20 µM) was 40.1% (inactive).
For the compound `O=c1[nH]c(=S)n(-c2ccc(Br)cc2)c(O)c1C=Nc1ccc(N2CCOCC2)cc1`, the inhibition (at 20 µM) was 24.5% (inactive).
`CCc1ccc(N2C(=O)NC(=O)/C(=C/c3cccn3CCOc3ccc(C(C)CC)cc3)C2=O)cc1` (stereo unspecified): under “at 20 µM”, the inhibition is 53.2% (active).
On to `O=c1[nH]c(O)c(N=Nc2ccc(SC(F)F)cc2)c(=O)[nH]1`, for which the inhibition (at 20 µM) is 3.1% (inactive).
`CCOC(=O)c1c(C)n(C(C)C)c2ccc(OC)cc12`: the inhibition (at 20 µM) is -1.3% (inactive).
On the same count and under the same terms, the value for `CNc1ccc2nc3ccccc3[n+](C)c2c1` was 20.9% (inactive); that for `CC(=O)NNC(=O)CN1C(=O)CN=C(c2ccccc2)c2cc(Br)ccc21` was 2.1% (inactive).
On to `CCC(C)c1ccc(N2C(=O)NC(=O)/C(=C/c3cccn3CCOc3ccc(C)cc3)C2=O)cc1` (stereo unspecified), for which the inhibition (at 20 µM) is 65.8% (active) and the inhibition under setting [1] came out at 70.7%.
In the case of `CCCOP(=O)(OCCC)C(NC(=O)c1cc(OC)c(OC)c(OC)c1)c1ccccc1` (stereo unspecified), where the note is “at 20 µM”, the inhibition is -1.1% (inactive).
On the same count and under the same terms, the value for `Cc1ccc(OCCn2cccc2/C=C2/C(=O)NC(=O)N(Cc3ccco3)C2=O)cc1` was 23.5% (inactive).
Regarding `Cn1c(O)c(C=Nc2ccccc2)c(=O)n(C)c1=O`, the inhibition (at 20 µM) is 1.3% (inactive).
As to `Cn1c(O)c(/C=C/C=Nc2ccccc2)c(=O)n(C)c1=O`, the inhibition is, setting by setting: (at 20 µM) 52.8% (inactive); under setting [1], 27.8%.
In the case of `Cc1ccc(-n2c(O)c(/C=C/C=Nc3ccccc3)c(=O)[nH]c2=O)cc1`, the inhibition (at 20 µM) is 74.3% (active).
Same read-out and setting: as for `CCCCn1c(=O)c(C(=O)NCc2ccco2)c(O)c2ccccc21`, the figure is 4.7% (inactive).
Regarding `CCc1ccc(N2C(=O)NC(=O)/C(=C/c3cccn3CCOc3ccc(C)cc3)C2=O)cc1`, the inhibition reads like this: (at 20 µM) 73.7% (inactive); under setting [1], 6.1%.
Consider `Cc1cccc(-n2c(O)c(C=Nc3ccc(Br)cn3)c(=O)[nH]c2=O)c1`, for which the inhibition (at 20 µM) was 144% (inactive).
Same read-out and setting: as for `Cc1cccc(-n2c(O)c(/C=C/C=Nc3ccccc3)c(=O)[nH]c2=O)c1`, the figure is 147% (inactive).
In the case of `O=c1c(C=Nc2cccnc2Cl)c(O)n(CCCCl)c(=O)n1C1CCCCC1`, the inhibition (at 20 µM) was 71% (active).
Still for that read-out and setting: the value for `O=c1c2ccccc2[nH]c(=S)n1-c1ccc(Br)cc1` was -0.2% (inactive); that for `CCCCn1c(O)c(C(=O)/C=C/c2c[nH]c3ccccc23)c(=O)[nH]c1=O` was 97.6% (active); that for `CC(=O)c1cccc(OCC(O)CN2CC=C(c3ccccc3)CC2)c1` (stereo unspecified) was -1% (inactive).
`c1ccc(-c2[nH]c[n+](CC3CO3)c2-c2ccccc2)cc1` (stereo unspecified): the inhibition (at 20 µM) is 12.3% (inactive).
The same measure, in the same setting: the value for `CCCCn1c(O)c(C(C)=NCCc2c[nH]c3ccccc23)c(=O)[nH]c1=O` was 0.5% (inactive).
Turning to `CCOC(=O)N(CC)c1ccc(C(O)(C(=O)OC)C(F)(F)F)cc1` (stereo unspecified), where the note is “at 20 µM”, the inhibition was 1.2% (inactive).
Still for that read-out and setting: the value for `Cc1ccc(N2C(=O)NC(=O)C(CCc3ccccn3)(Cc3cccc(Cl)c3Cl)C2=O)cc1` (stereo unspecified) was 0.2% (inactive).
Take `O=C1NC(=O)N(Cc2ccco2)C(=O)/C1=C\c1cccn1CCOc1ccc(Cl)cc1`: the inhibition runs as follows: (at 20 µM) 93.3% (inactive); under setting [1], 0.8%.
With `Cn1c(O)c(/C=C/C=Nc2ccccc2)c(=O)n(C)c1=S`, the inhibition runs as follows: (at 20 µM) 91.4% (active); under setting [1], 60.5%.
The corresponding values for `Cc1ccc(-n2c(O)c(/C=N/c3ncc(Br)cc3Br)c(=O)[nH]c2=O)cc1` are 64% (inactive) and 2.3%.
As for `O=c1[nH]c(=O)n(-c2ccccc2)c(O)c1/C=C/C=Nc1ccccc1`, the inhibition (at 20 µM) was 147% (inactive).
As for `O=C1NC(=O)N(c2ccccc2)C(=O)/C1=C\c1ccccc1[N+](=O)[O-]`, the inhibition (at 20 µM) was 3.7% (inactive).
`C=CCn1c(=O)c(C=Nc2cccnc2Cl)c(O)n(CCCC)c1=O`: the inhibition was 119% (inactive) (at 20 µM) and 1.7% under setting [1].
In the case of `CCc1ccc(N2C(=O)NC(=O)/C(=C\c3cccn3CCOc3ccc(C(C)C)cc3)C2=O)cc1`, the inhibition reads like this: (at 20 µM) 59.3% (inactive); under setting [1], 1.8%.
For `O=c1[nH]c(=S)n(-c2ccc(Cl)cc2)c(O)c1C=Nc1ccc(N2CCOCC2)cc1` the same measures were 102% (active) and 80.1%.
As to `Cc1cc(N2CCCC2)ccc1C=C(C#N)C#N`, where the note is “at 20 µM”, the inhibition is 80.3% (active).
`Cc1ccc(/C=C2/Sc3ccc(C(=O)N4CCC5(CC4)OCCO5)cc3NC2=O)cc1`: the inhibition runs as follows: (at 20 µM) 54.6% (inactive); under setting [1], 37.1%.
As to `CCOC(=O)c1sc(/N=C/c2c(O)n(-c3ccccc3)c(=O)[nH]c2=O)c(C#N)c1C`, the inhibition (at 20 µM) was -1.7% (inactive).
Take `O=C(O)C1C2c3ccccc3C(c3ccccc32)C1C(=O)Nc1ccccc1` (stereo unspecified): the inhibition (at 20 µM) is 4.1% (inactive).
With `CC12CN3CCN(CC(C3)C1O)C2` (stereo unspecified), the inhibition (at 20 µM) was -2.7% (inactive).
For `COc1ccccc1/C=N/N=C(/N)N[N+](=O)[O-]`, the inhibition (at 20 µM) is 2.7% (inactive).
Turning to `COc1cccc(CN2CC=C(c3ccc(F)cc3)CC2)c1`, the inhibition (at 20 µM) was 2.3% (inactive).
On the same count and under the same terms, as for `COc1ccc(CN2CCN(Cc3ccccc3)CC2)c(OC)c1`, the figure is -1.2% (inactive); as for `Cc1cccc(N2C(=O)NC(=O)/C(=C\c3cc(C)n(-c4sc5c(c4C#N)CCCC5)c3C)C2=O)c1C`, 22% (inactive); as for `Cc1ccc(N2C(=O)NC(=O)/C(=C\c3cc(C)n(-c4sc5c(c4C#N)CCCC5)c3C)C2=O)cc1`, 52.2% (active).
For `Cc1cc(/C=C2\C(=O)NC(=O)N(c3ccc(Cl)cc3)C2=O)c(C)n1-c1sc2c(c1C#N)CCCC2`, the inhibition runs as follows: (at 20 µM) 64.4% (inactive); under setting [1], 9%.
As to `CNP(=O)(Oc1ccccc1)OC12CC3CC(CC(C3)C1)C2` (stereo unspecified), the inhibition (at 20 µM) was 1.8% (inactive).
